From the supplement of paper PMC11732987, “Enantioselective OTUD7B fragment discovery through chemoproteomics screening and high-throughput optimisation” (Communications Chemistry, 2025)

Key:
Assay in all cases: log2 ratio of Biotin-Ahx-Ub-VS probe labelling (fragment/DMSO); higher = less target engagement (more negative = stronger competition), active = hit call of the paper (q ≤ 0.05, log2 ratio ≤ -1)
Conditions in all cases: compound concentration: 200 uM; treatment time: 3 h
[1] = biological target: T1, USP19 (UniProt O94966)
T1 sequence (whole entry): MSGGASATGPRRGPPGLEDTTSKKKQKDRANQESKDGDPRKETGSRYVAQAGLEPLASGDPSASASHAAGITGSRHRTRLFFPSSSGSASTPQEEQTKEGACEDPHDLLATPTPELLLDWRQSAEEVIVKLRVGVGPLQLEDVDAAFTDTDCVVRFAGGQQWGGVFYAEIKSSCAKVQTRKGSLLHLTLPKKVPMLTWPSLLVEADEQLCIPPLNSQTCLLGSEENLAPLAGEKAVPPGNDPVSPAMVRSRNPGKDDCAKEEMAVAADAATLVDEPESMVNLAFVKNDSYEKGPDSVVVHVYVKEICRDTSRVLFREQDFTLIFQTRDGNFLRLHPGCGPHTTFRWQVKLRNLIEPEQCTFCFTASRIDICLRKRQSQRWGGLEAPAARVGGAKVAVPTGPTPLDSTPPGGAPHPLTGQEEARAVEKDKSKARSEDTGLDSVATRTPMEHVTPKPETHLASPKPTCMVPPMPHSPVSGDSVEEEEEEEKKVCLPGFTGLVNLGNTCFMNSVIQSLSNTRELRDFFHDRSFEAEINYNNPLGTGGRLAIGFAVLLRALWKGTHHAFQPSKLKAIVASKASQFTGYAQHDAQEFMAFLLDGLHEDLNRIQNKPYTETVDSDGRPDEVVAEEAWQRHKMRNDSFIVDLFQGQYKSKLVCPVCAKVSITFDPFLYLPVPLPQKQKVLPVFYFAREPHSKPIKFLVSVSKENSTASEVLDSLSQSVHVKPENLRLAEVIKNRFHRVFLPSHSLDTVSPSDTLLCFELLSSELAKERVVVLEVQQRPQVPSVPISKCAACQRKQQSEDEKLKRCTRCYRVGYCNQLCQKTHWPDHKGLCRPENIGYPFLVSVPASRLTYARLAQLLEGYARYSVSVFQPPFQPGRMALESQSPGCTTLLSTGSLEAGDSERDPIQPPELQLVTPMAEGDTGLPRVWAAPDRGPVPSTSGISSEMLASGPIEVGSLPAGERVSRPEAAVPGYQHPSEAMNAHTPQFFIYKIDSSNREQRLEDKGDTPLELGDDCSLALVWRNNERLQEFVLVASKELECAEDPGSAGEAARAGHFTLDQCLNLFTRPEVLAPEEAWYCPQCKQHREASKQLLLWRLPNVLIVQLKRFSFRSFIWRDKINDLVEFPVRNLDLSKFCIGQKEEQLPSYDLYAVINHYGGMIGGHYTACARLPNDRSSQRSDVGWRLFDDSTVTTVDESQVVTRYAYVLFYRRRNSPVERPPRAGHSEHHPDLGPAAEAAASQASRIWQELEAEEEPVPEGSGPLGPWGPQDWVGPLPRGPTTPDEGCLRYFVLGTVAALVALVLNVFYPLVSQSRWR
Outline: (§1)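 The table lists average log2 ratios of fragment over vehicle, from an unpaired t-test on global-median-normalised Spectronaut label-free quantities. Proteins with ≥2 unique peptides were used. Samples were HEK293T lysate (495 µg) treated in triplicate with fragment at 200 µM or vehicle for 3 h, then with Biotin-Ahx-Ub-VS (0.5 µM final) for 1 h, with labelled DUBs NeutrAvidin-enriched and run by diaPASEF LC-MS/MS.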

[2] = biological target: USP24 (UniProt Q9UPU5)
Chain of USP24 (Q9UPU5 whole entry): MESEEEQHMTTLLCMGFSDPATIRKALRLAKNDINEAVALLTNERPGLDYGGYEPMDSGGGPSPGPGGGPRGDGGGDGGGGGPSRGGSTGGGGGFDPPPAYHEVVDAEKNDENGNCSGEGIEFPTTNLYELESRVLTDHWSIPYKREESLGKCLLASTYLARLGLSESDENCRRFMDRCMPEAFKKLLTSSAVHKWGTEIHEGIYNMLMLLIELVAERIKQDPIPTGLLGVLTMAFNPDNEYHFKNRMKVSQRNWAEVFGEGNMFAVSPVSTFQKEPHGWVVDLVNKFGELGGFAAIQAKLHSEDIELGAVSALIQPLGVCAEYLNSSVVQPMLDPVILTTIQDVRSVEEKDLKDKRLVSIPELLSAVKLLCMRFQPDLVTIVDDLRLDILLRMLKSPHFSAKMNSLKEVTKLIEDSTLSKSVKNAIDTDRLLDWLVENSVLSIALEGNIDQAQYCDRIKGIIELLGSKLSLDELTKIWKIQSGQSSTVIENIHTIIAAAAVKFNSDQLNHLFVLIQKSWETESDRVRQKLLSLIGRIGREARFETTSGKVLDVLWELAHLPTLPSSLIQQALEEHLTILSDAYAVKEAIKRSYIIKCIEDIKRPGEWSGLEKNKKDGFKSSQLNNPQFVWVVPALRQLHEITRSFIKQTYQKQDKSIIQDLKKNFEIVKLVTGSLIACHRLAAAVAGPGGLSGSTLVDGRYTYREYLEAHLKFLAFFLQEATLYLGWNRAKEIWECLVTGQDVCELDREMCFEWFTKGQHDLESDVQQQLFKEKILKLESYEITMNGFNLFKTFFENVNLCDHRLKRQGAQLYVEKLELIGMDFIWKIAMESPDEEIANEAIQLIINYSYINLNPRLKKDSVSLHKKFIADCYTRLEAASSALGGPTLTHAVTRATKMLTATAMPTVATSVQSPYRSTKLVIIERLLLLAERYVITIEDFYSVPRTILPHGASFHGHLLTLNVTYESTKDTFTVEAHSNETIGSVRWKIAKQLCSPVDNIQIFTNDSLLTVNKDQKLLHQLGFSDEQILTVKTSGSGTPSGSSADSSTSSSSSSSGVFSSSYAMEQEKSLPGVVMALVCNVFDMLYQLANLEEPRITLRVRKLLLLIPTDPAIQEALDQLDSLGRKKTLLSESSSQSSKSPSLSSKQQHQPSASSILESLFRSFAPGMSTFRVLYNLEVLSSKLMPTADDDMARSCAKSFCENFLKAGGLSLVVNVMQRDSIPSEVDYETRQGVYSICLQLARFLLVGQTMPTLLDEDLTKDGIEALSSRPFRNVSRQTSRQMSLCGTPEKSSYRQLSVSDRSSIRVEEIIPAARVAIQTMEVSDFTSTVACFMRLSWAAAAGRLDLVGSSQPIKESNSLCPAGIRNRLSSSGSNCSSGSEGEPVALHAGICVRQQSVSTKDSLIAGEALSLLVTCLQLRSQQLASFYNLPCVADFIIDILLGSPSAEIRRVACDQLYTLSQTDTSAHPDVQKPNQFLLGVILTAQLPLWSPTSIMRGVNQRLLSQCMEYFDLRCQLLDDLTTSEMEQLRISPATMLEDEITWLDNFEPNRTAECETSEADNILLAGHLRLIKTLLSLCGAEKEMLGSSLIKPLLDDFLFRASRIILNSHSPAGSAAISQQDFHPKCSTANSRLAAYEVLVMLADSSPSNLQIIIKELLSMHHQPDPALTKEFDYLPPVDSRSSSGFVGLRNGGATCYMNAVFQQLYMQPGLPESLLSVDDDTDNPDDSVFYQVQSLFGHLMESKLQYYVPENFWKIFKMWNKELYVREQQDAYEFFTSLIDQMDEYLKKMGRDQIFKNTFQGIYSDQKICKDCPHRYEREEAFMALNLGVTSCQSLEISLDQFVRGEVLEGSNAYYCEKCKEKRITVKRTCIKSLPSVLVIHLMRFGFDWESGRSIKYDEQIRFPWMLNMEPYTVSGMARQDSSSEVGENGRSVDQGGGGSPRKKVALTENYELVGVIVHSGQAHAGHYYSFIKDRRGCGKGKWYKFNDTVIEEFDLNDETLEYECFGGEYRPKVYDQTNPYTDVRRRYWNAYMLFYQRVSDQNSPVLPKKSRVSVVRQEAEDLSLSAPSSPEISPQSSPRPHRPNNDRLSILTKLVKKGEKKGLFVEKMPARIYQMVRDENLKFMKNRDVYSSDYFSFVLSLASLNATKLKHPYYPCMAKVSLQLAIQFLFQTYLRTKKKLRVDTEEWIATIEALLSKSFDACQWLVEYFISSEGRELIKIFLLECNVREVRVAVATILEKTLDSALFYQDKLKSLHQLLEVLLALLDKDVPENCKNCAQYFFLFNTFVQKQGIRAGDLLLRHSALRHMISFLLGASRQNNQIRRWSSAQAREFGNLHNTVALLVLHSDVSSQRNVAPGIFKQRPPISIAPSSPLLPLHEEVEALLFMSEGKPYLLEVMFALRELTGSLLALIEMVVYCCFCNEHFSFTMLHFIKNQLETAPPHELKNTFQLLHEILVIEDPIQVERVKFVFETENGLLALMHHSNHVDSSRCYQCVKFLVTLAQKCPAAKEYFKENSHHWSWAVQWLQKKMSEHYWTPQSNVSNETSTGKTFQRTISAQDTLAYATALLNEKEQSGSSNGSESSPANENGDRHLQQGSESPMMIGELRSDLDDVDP
Outline: as §1

[3] = biological target: T2, USP25 (UniProt Q9UHP3)
T2 sequence (whole entry): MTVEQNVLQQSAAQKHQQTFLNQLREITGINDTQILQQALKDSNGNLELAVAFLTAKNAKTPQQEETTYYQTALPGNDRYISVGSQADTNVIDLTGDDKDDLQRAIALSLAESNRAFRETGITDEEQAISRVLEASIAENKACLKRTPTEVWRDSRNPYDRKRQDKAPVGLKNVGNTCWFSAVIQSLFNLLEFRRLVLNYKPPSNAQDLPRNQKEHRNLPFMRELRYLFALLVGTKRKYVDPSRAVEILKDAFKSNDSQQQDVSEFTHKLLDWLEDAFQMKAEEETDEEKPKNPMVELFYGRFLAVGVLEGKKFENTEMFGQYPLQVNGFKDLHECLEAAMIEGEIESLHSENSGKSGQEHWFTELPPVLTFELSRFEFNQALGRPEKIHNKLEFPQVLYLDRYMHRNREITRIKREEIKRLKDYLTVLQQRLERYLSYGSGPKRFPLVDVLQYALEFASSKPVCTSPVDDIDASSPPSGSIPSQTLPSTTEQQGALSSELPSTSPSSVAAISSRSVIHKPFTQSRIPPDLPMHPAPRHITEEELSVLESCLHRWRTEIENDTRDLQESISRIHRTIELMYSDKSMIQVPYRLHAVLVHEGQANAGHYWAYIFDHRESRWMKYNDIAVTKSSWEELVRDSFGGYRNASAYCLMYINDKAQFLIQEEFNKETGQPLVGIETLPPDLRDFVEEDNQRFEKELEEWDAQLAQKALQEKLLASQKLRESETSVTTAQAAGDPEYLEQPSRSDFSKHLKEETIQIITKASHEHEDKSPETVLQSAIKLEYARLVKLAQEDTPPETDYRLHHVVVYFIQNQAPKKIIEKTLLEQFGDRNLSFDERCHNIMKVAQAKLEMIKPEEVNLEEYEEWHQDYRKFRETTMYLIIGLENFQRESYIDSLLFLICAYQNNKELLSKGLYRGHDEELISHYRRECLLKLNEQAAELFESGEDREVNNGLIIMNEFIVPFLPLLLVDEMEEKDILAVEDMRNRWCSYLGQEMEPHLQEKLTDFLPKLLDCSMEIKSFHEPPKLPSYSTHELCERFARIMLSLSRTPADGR
Outline: as §1

[4] = biological target: T3, USP28 (UniProt Q96RU2)
T3 sequence (whole entry): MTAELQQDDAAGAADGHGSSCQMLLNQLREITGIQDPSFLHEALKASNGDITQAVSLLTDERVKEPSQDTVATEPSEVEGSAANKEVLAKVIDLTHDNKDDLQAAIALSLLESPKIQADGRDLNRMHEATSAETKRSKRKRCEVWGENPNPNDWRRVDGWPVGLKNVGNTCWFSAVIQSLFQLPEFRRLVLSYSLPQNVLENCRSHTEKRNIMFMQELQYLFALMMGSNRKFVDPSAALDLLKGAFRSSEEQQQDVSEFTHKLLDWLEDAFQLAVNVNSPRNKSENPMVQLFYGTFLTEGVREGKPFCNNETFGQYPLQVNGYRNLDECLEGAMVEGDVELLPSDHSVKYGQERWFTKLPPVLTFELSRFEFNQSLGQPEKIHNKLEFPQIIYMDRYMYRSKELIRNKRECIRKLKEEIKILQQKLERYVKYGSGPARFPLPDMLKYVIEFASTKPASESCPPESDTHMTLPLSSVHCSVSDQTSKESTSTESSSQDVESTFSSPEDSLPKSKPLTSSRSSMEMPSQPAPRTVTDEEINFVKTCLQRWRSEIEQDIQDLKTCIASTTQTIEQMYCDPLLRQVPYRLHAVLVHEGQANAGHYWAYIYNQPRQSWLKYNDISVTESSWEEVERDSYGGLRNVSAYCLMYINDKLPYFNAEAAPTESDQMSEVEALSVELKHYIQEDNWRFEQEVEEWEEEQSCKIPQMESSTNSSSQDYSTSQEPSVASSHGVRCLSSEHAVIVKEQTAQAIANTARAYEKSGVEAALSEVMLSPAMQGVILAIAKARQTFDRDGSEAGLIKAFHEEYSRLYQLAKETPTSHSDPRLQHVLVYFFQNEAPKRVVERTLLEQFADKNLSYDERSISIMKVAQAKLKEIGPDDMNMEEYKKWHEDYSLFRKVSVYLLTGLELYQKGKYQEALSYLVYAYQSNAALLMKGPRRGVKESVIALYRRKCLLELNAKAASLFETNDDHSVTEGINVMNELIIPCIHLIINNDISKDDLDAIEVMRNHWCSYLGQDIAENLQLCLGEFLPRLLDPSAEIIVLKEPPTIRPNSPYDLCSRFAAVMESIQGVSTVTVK
Outline: as §1

Measured: log2 ratio of Biotin-Ahx-Ub-VS probe labelling

C#Cc1cccc(NC(=O)CCl)c1
inactive: [1] -0.38 | [2] -0.837 | [3] -0.804 | [4] -0.906
